Test results as given in PubChem BioAssay AID1159580 (chemical genetic matrix, 2015).
Where “and” joins values, the source holds several entries; their conditions need not be identical. Identical values can stand only once. In all, about 5,500 compounds went through this assay and about 2,000 (36%) were called active. Inconclusive results (about 18%) are left out. No stated cut-off is given here; in the data, active means normalized growth mostly below about 0.91 (no sharp cut-off); inconclusive means no clear call, values can overlap the other calls; inactive means mostly above about 0.92. This is one part of the list.

Experiment: chemical genetic growth profiling, strain panel (AID 1159580);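 further: tested at 20 µM; growth read once vehicle control cultures reached saturation at 30 °C; 1 = growth at the plate median or of vehicle wells; lower values mean less growth of the strain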
Conditions: S. cerevisiae deletion strains, growth OD

Measured: normalized growth

O=c1[nH]c2cc(Cl)c(Cl)cc2[nH]c1=O
inactive: locus YAL013W, strain DEP1, active compounds read low 1 and 0.993 | locus YAL021C, strain ccr4, active compounds read low 1.03 | locus YAL026C, strain drs2, active compounds read low 0.993 | locus YAL030W, strain snc1, active compounds read low 0.989 | locus YAL040C, strain CLN3, active compounds read low 1.11 | locus YBL061C, strain skt5, active compounds read low 0.982 | locus YBR009C, strain hhf1, active compounds read low 0.988 | locus YBR021W, strain FUR4, active compounds read low 1 | locus YBR023C, strain chs3, active compounds read low 1 | locus YBR171W, strain sec66, active compounds read low 0.98 | locus YBR229C, strain ROT2, active compounds read low 1.01 | locus YBR231C, strain swc5, active compounds read low 0.979 | locus YBR279W, strain paf1, active compounds read low 0.985 | locus YCL011C, strain gbp2, active compounds read low 0.984 | locus YCL016C, strain dcc1, active compounds read low 0.997 | locus YCL029C, strain bik1, active compounds read low 1.04 | locus YCL061C, strain MRC1 (second series), active compounds read low 1.01 | locus YCL069W, strain vba3, active compounds read low 0.999 | locus YCR088W, strain abp1, active compounds read low 0.997 | locus YDL005C, strain med2, active compounds read low 0.982 | locus YDL035C, strain GPR1, active compounds read low 1.01 | locus YDL040C, strain nat1, active compounds read low 0.994 | locus YDL074C, strain BRE1, active compounds read low 1.03 | locus YDL101C, strain DUN1, active compounds read low 1.02 | locus YDL134C, strain PPH21, active compounds read low 1.01 | locus YDL185W, strain tfp1, active compounds read low 1.02 | locus YDL192W, strain arf1, active compounds read low 1.02 | locus YDR001C, strain nth1, active compounds read low 1 | locus YDR069C, strain doa4, active compounds read low 0.969 | locus YDR101C, strain arx1, active compounds read low 1.03 | locus YDR137W, strain rgp1, active compounds read low 0.994 | locus YDR150W, strain NUM1, active compounds read low 1.01 | locus YDR159W, strain sac3, active compounds read low 0.901 | locus YDR162C, strain NBP2, active compounds read low 1.01 | locus YDR195W, strain ref2 1 | locus YDR297W, strain sur2, active compounds read low 0.99 | locus YDR318W, strain mcm21, active compounds read low 1.02 | locus YDR334W, strain swr1, active compounds read low 0.994 | locus YDR335W, strain msn5, active compounds read low 1 | locus YDR363W, strain ESC2, active compounds read low 0.968 | locus YDR388W, active compounds read low 1.02 | locus YDR392W, strain spt3, active compounds read low 0.92 | locus YDR502C, strain sam2, active compounds read low 1.03 | locus YEL003W, strain gim4, active compounds read low 0.993 | locus YEL037C, strain rad23, active compounds read low 1 | locus YEL061C, strain CIN8 (second series), active compounds read low 1.01 | locus YEL061C, strain CIN8, active compounds read low 1.01 | locus YER002W, strain NOP16, active compounds read low 0.997 | locus YER015W, strain faa2, active compounds read low 0.995 | locus YER016W, strain bim1, active compounds read low 0.992 | locus YER110C, active compounds read low 1.04 | locus YER111C, strain swi4, active compounds read low 0.991 | locus YER155C, strain BEM2 (second series), active compounds read low 0.967 | locus YER155C, strain BEM2, active compounds read low 1 | locus YER167W, strain BCK2, active compounds read low 1.02 | locus YFR010W, strain ubp6, active compounds read low 0.985 | locus YGL078C, strain dbp3, active compounds read low 1.03 | locus YGL086W, strain mad1, active compounds read low 1.01 | locus YGL167C, strain pmr1, active compounds read low 0.999 | locus YGL173C, strain kem1, active compounds read low 0.984 | locus YGL227W, strain vid30, active compounds read low 0.986 | locus YGL240W, strain doc1, active compounds read low 0.966 | locus YGL248W, strain PDE1, active compounds read low 1.01 | locus YGL253W, strain hxk2, active compounds read low 0.975 | locus YGR078C, strain PAC10, active compounds read low 1.02 and 1.04 | locus YGR135W, strain pre9, active compounds read low 1.02 | locus YGR229C, strain SMI1, active compounds read low 1.01 | locus YGR252W, strain gcn5, active compounds read low 1.01 | locus YHR013C, strain ard1, active compounds read low 0.988 | locus YHR027C, strain rpn1, active compounds read low 0.986 | locus YHR030C, strain SLT2, active compounds read low 1.01 | locus YHR079C, strain IRE1 (second series), active compounds read low 1.02 | locus YHR094C, strain hxt1, active compounds read low 1.01 | locus YHR129C, strain ARP1, active compounds read low 1.01 | locus YHR142W, strain chs7, active compounds read low 1.01 | locus YHR200W, strain rpn10, active compounds read low 1.02 | locus YIL066C, strain RNR3, active compounds read low 1.01 | locus YIL073C, strain SPO22, active compounds read low 1.1 | locus YIL125W, strain kgd1, active compounds read low 1.02 | locus YIR030C, strain dcg1, active compounds read low 1.04 | locus YJL092W, strain hpr5, active compounds read low 0.997 | locus YJL095W, strain BCK1 (second series), active compounds read low 1.02 | locus YJL095W, strain BCK1, active compounds read low 1.02 | locus YJL115W, strain asf1, active compounds read low 1 | locus YJL129C, strain trk1, active compounds read low 0.95 | locus YJL134W, strain LCB3, active compounds read low 1.01 | locus YJL154C, strain vps35, active compounds read low 0.999 | locus YJL164C, strain tpk1, active compounds read low 0.998 | locus YJL166W, strain qcr8, active compounds read low 0.989 | locus YJL168C, strain set2, active compounds read low 1.02 | locus YJL187C, strain SWE1 (second series), active compounds read low 1.01 | locus YJR043C, strain POL32, active compounds read low 1.01
